According to PMC7819943, “Rice protein-binding microarrays: a tool to detect cis-acting elements near promoter regions in rice”:
The full ranking holds about 68,000 sequences; the median of “fluorescence intensity (a.u.)” is about 9,100, and the highest 2% start at about 16,000. Many of the other results were omitted from the sample, so the highest values are more common in it than they were.

molecular target: OsWRKY34 (Oryza sativa, UniProt Q0JBA9 1-250); test: protein-binding microarray (RPBM); PBS, 2% BSA, 51.3 ng/ul salmon testes DNA, 50 uM zinc acetate, 200 nM TF, 25 C, 1 h; high values mean tight binding; conditions: protein: recombinant; tags: N-terminal polyhistidine and DsRed monomer fusion (pET32a); label: CyDye5-dUTP incorporated in the synthesized complementary strand; 3' TTTTT single-stranded linker to array surface; dsDNA, one strand shown
Sequence (Q0JBA9 entry or part of it): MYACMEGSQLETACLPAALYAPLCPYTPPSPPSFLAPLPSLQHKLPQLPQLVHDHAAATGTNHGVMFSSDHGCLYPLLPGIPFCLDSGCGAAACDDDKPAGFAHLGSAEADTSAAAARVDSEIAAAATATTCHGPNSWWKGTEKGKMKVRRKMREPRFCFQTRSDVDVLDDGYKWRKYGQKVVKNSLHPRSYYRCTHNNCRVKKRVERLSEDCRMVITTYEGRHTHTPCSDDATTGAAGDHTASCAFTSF
Procedure, shortened: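 Ni–NTA purification followed expression in E. coli BL21-CodonPlus of transcription factors fused N-terminally to a polyhistidine tag and DsRed. At 200 nM in PBS with 2% BSA, salmon testes DNA and 50 µM zinc acetate, the protein was incubated for 1 h at 25 °C with a custom Agilent array that had been primer-extended with Cy5-dUTP and blocked with 2% BSA. After washing, the array was read on an Axon 4000B scanner. The binding signal is per-feature fluorescence intensity in arbitrary units.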

“TTTGGGATAAATCATGAGGGGTTAAAAGTTGTTATATTTTCGGAGTCACCTAGTGCAG” was tested. Which binding signal did it give?
The binding signal was 10100 fluorescence intensity (a.u.).

With “ACTTAGCAGCACTTGTCCCGTTCTCCTGAAGACAGTCCAACGGAGTCACCTAGTGCAG” as the sequence, how does the binding signal read?
Its binding signal is 9480 fluorescence intensity (a.u.).

With “ATAAACATTGACTCGCCGGAGTAGTTTTGAAACGTTTGACCGGAGTCACCTAGTGCAG” as the sequence, how does the binding signal read?
The binding signal was 9180 fluorescence intensity (a.u.).

With “CATCTGTCTCTGGATCTCTGCATATCTCCTCTTCTGTGATCGGAGTCACCTAGTGCAG” as the sequence, how does the binding signal read?
Its binding signal is 17200 fluorescence intensity (a.u.).

With “ACTGTTCGTTTTTCCACTTAAGTTCTGCTTGGTTTTTTTTCGGAGTCACCTAGTGCAG” as the sequence, how does the binding signal read?
Its binding signal is 16600 fluorescence intensity (a.u.).

How did the binding signal turn out when “CTCCTCGGGCTAAAAGTGGTAATACGCGTTTCTCAAGCTTCGGAGTCACCTAGTGCAG” was run?
Its binding signal is 9930 fluorescence intensity (a.u.).

Which binding signal does the source give for “ACATGTGGAGGGAACAGGGCGTGGAATCAAGGGTCGGGATCGGAGTCACCTAGTGCAG” here?
The binding signal was 8290 fluorescence intensity (a.u.).

“ATCCTCATATCGTGTATCCGTATTCGTATCCCCGTATTTGCGGAGTCACCTAGTGCAG” was tested. Which binding signal did it give?
The binding signal was 8230 fluorescence intensity (a.u.).

Which binding signal does the source give for “CTATCGATATAATCTCTAAGTGAGTTTTTTGTATTTTTTTCGGAGTCACCTAGTGCAG” here?
Its binding signal is 8020 fluorescence intensity (a.u.).

With “CTCAACTCGGGATGACATTTGGGGTGTTTTTTTTTTGCAACGGAGTCACCTAGTGCAG” as the sequence, how does the binding signal read?
Its binding signal is 9820 fluorescence intensity (a.u.).

With “CTCGTGTGTCTTGCGGGCGGGTGATCTTTCCACATACAGACGGAGTCACCTAGTGCAG” as the sequence, how does the binding signal read?
Its binding signal is 19200 fluorescence intensity (a.u.).

How did the binding signal turn out when “CCCGTGTCTTCCCAACCACGTTGACCACGACTTTTTCGTTCGGAGTCACCTAGTGCAG” was run?
The binding signal was 9480 fluorescence intensity (a.u.).

With “AGGGGAGAGGAGGGGAGGCGGCGCGGCGGCGAGGAGGGGACGGAGTCACCTAGTGCAG” as the sequence, how does the binding signal read?
The binding signal was 10200 fluorescence intensity (a.u.).

For “CCGAATCCGGCCACCCCGCCGCCTCCACGCGCATCACCGCCGGAGTCACCTAGTGCAG”, which binding signal is on record?
The binding signal was 11100 fluorescence intensity (a.u.).

With “GCTTGCTTGCTTGTTGCTTCCATTCCATTCCATTCCACACCGGAGTCACCTAGTGCAG” as the sequence, how does the binding signal read?
The binding signal was 10400 fluorescence intensity (a.u.).

With “CCGCGCATTTTTTTGGTTCGAAATTCCTTTGCTAAGCAAACGGAGTCACCTAGTGCAG” as the sequence, how does the binding signal read?
The binding signal was 8380 fluorescence intensity (a.u.).

Which binding signal does the source give for “TTCTCCACCGCCGCCACCACCACCTCGCCTGGCCGGCCTCCGGAGTCACCTAGTGCAG” here?
Its binding signal is 18000 fluorescence intensity (a.u.).

For “TTCGTGGTTTCGTTCAGCTTGATTTCGCTTGACACATCGACGGAGTCACCTAGTGCAG”, which binding signal is on record?
The binding signal was 9110 fluorescence intensity (a.u.).

“CTTCAACTTTCTCGTTTTCCGTCAGCACGCTTTCCAAACTCGGAGTCACCTAGTGCAG” was tested. Which binding signal did it give?
Its binding signal is 9080 fluorescence intensity (a.u.).

“CTGCCGAAGCAACGGATCTGAATCTACGTACCGAGCTTGTCGGAGTCACCTAGTGCAG” was tested. Which binding signal did it give?
The binding signal was 64600 fluorescence intensity (a.u.).

How did the binding signal turn out when “TCGTCCGCTGCAGCCGCTCGCTAGCTAGTAGCTATAGCTACGGAGTCACCTAGTGCAG” was run?
The binding signal was 8160 fluorescence intensity (a.u.).

How did the binding signal turn out when “TGCTAGGGTTTTCGGGAGGCGGGTCTAGGGTTGAGGCAAACGGAGTCACCTAGTGCAG” was run?
Its binding signal is 12300 fluorescence intensity (a.u.).

How did the binding signal turn out when “CATTCACAACATCAAATTACATCTGCAGAGAGATCGCTCGCGGAGTCACCTAGTGCAG” was run?
Its binding signal is 33900 fluorescence intensity (a.u.).

For “ATCGTTATCTATTGCCGTATGTTATTTCGTTGTTCCGTCTCGGAGTCACCTAGTGCAG”, which binding signal is on record?
The binding signal was 8920 fluorescence intensity (a.u.).

How did the binding signal turn out when “GTTTGTGGTTCAGTTTTTGTCCCCATGGGTCTCTTAGCGGCGGAGTCACCTAGTGCAG” was run?
Its binding signal is 9120 fluorescence intensity (a.u.).

With “ATTTGACGCCGTTACTTTTTTTAAAAATGTTTGGCCGTTCCGGAGTCACCTAGTGCAG” as the sequence, how does the binding signal read?
Its binding signal is 8270 fluorescence intensity (a.u.).

“GAGGGCGGAGGAGGTGGTGAGGGAGGAGGTGCGGAGGCTGCGGAGTCACCTAGTGCAG” was tested. Which binding signal did it give?
Its binding signal is 8320 fluorescence intensity (a.u.).

Which binding signal does the source give for “TGCACCGCGCGCAGGGTAGGGTGGGCGTCCTTGCCATTGTCGGAGTCACCTAGTGCAG” here?
The binding signal was 8740 fluorescence intensity (a.u.).

“TTTGTTTTTTAATAGATGACGCTGTTGACTTTTTCTCACGCGGAGTCACCTAGTGCAG” was tested. Which binding signal did it give?
Its binding signal is 14200 fluorescence intensity (a.u.).

With “CAATGTTGTCTTGACTTTTTTTTAACGTTTAACCATTTGTCGGAGTCACCTAGTGCAG” as the sequence, how does the binding signal read?
The binding signal was 8940 fluorescence intensity (a.u.).

Which binding signal does the source give for “TTTCCGTTCCTTTCTTTCCTTCTCGCGTTTGCGTGGTGGGCGGAGTCACCTAGTGCAG” here?
The binding signal was 10500 fluorescence intensity (a.u.).

Which binding signal does the source give for “ATTCTGTATTTATTGTTTGCTGCATTCAGTTTGATTGGTTCGGAGTCACCTAGTGCAG” here?
The binding signal was 13900 fluorescence intensity (a.u.).

For “TTTACATTCATTTCTCTATACGAGCATGGGCCGCACTATACGGAGTCACCTAGTGCAG”, which binding signal is on record?
The binding signal was 9830 fluorescence intensity (a.u.).

Which binding signal does the source give for “GGAACGGCCAGCGGCGGCGGCGGGTAGGGTGGGGTGGGGCCGGAGTCACCTAGTGCAG” here?
Its binding signal is 21600 fluorescence intensity (a.u.).

For “GTTTGACATGCAGACTTGATTCTATCACCTATAGCATCTGCGGAGTCACCTAGTGCAG”, which binding signal is on record?
The binding signal was 28100 fluorescence intensity (a.u.).

“AACGGTTCTTCTGGTCATTTCCAATTCGCCATCCGTCTGTCGGAGTCACCTAGTGCAG” was tested. Which binding signal did it give?
Its binding signal is 8930 fluorescence intensity (a.u.).

Which binding signal does the source give for “GGCGAAGTACTTCTTGGTGTTGTTGCTGCCGCTGCCGGCGCGGAGTCACCTAGTGCAG” here?
Its binding signal is 8120 fluorescence intensity (a.u.).

How did the binding signal turn out when “TTCTTCACCGTTTTGTTTTCTCTGCGCCTCAAATTTCCTTCGGAGTCACCTAGTGCAG” was run?
The binding signal was 12000 fluorescence intensity (a.u.).

“GGATATCCGGTTTTGTGGTTGGGTGACGATTTTGTAATTCCGGAGTCACCTAGTGCAG” was tested. Which binding signal did it give?
Its binding signal is 9010 fluorescence intensity (a.u.).

“GACCTTTTTTTCTTTTCTTCTTTGTTCTTTGTTGTTCTCTCGGAGTCACCTAGTGCAG” was tested. Which binding signal did it give?
The binding signal was 10700 fluorescence intensity (a.u.).

How did the binding signal turn out when “CATTTAAATCGCCATCACTCCGCGCGCTCTCCCATCCATCCGGAGTCACCTAGTGCAG” was run?
Its binding signal is 8870 fluorescence intensity (a.u.).

“GTCCTTTCAGTGTTGCGCTTTTGCTTATTGTAGTTATTGGCGGAGTCACCTAGTGCAG” was tested. Which binding signal did it give?
Its binding signal is 16300 fluorescence intensity (a.u.).

How did the binding signal turn out when “TGACACCGTTGACTTTTTTGTCTAAAGTTTAACCATTCGTCGGAGTCACCTAGTGCAG” was run?
The binding signal was 32400 fluorescence intensity (a.u.).
